In PubChem BioAssay AID686978 (National Center for Advancing Translational Sciences (NCATS), 2013):
Out of some 420,000 compounds screened, about 64,000 (15%) were called active. Inconclusive results (about 27%) are left out. Not all results are given here. Values without a mark were called inactive. The call rests on the fitted dose curve; in most records, active means well fitted inhibition curve with a large enough effect; inconclusive means small, poorly fitted or top-dose-only effect; inactive means flat fitted curve, though single readings scatter.

experiment: qHTS for Inhibitors of human tyrosyl-DNA phosphodiesterase 1 (TDP1): qHTS in cells in absence of CPT; settings: DT40 Tdp1-/- hTDP1 cells, no CPT, ATP luminescence, 48 h; activity change, negative = growth inhibition: at 46.2 µM (top of the series); further: nearly all actives have a fitted effect of over 55% in size
How it was run: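 Seeded 400 DT40-hTDP1 cells/well (vehicle DMSO, no 20 nM CPT); pinned compounds; ≥48 hr at 37 °C; CellTiter-Glo luminescence as viability measure.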
On the % scale 0 is the no-effect control and ±100 the full control effect; potency means the concentration at half of the fitted maximal effect.

Q: Which Potency does the source give for Cc1cc(C)cc(NC(=O)CSCc2cnn(-c3ccccc3)c2-n2cccc2)c1 here?
A: 10.3 µM (active)

Q: For N#CC(Cc1cc2ccccc2n1S(=O)(=O)c1ccccc1)OCc1ccccc1 (stereo unspecified), which “activity change, negative = growth inhibition” value is on record?
A: -27.1%

Q: For Cc1n[nH]c(=O)n1-c1ccc(Oc2ccccc2)cc1, which “activity change, negative = growth inhibition” value is on record?
A: -0.778%

Q: For Cn1nc(C(F)(F)F)c2cc(NC(=O)OCC(C)(C)C)sc21, which “activity change, negative = growth inhibition” value is on record?
A: -12.7%

Q: Which “activity change, negative = growth inhibition” value does the source give for CCc1nc2ccc(C(=O)N(C)CCN(C)C)cn2c1N(CC)CCOC here?
A: -1.11%

Q: Which “activity change, negative = growth inhibition” value does the source give for O=S(=O)(c1ccccc1)c1nc(-c2ccccc2)oc1NCCCN1CCOCC1 here?
A: -16.3%

Q: For COc1ccc2c(c1)NC(=O)C2CC(=O)N1CCOc2c(cc(-c3cnc4ccccc4c3)cc2OC)C1 (stereo unspecified), which Potency is on record?
A: 18.4 µM (active)

Q: Which “activity change, negative = growth inhibition” value does the source give for CCc1ccc(NC(=O)CS(=O)CC(=O)NCCCc2ccccc2)cc1 (stereo unspecified) here?
A: -20%

Q: With COc1ccccc1C(=O)COC(=O)COc1ccc(C#N)cc1 as the compound, how does the “activity change, negative = growth inhibition” value read?
A: 5.36%

Q: For CC(=O)c1nc(N2C(=O)C3CC=C(C)CC3C2=O)sc1C (stereo unspecified), which “activity change, negative = growth inhibition” value is on record?
A: -12.9%

Q: With N#CCSc1nn(-c2ccc(F)cc2)c(=S)s1 as the compound, how does the “activity change, negative = growth inhibition” value read?
A: -15.7%

Q: Which “activity change, negative = growth inhibition” value does the source give for CCNC(=O)C1(C)CCCN(C(=O)c2ccc3ccccc3n2)C1 (stereo unspecified) here?
A: -3.43%

Q: Which “activity change, negative = growth inhibition” value does the source give for COc1ccc(C2CC(c3cccs3)=NN2C(=O)CCC(=O)O)cc1OC (stereo unspecified) here?
A: 3.1%

Q: With O=C(N/N=C/c1ccccn1)C12CC3CC(CC(C3)C1)C2 as the compound, how does the “activity change, negative = growth inhibition” value read?
A: -2.56%

Q: Which Potency does the source give for COc1cc(/C=C2/C(=O)ON=C2C)ccc1OCc1cccc(F)c1 here?
A: 16.4 µM (active)

Q: With Cc1ccc(CNC(=O)Cc2cn(C)c3ccccc23)cc1 as the compound, how does the “activity change, negative = growth inhibition” value read?
A: -10.4%

Q: With Cc1ccc(NS(=O)(=O)c2ccc3c(c2)CC(=O)N3)cc1Cl as the compound, how does the “activity change, negative = growth inhibition” value read?
A: -18.8%

Q: With O=C(/C=C/c1ccc(Cl)cc1)Nc1ccc(S(=O)(=O)Nc2ncccn2)cc1 as the compound, how does the “activity change, negative = growth inhibition” value read?
A: 0.921%

Q: With Cc1ccn(CC(=O)NC2CCCN(Cc3ccccc3F)C2)n1 (stereo unspecified) as the compound, how does the “activity change, negative = growth inhibition” value read?
A: -0.51%

Q: For CCC1CCCCN1CCNC(=O)c1[nH]c(C)c(C(C)=O)c1C (stereo unspecified), which “activity change, negative = growth inhibition” value is on record?
A: 1.81%

Q: Which “activity change, negative = growth inhibition” value does the source give for CS(=O)(=O)NC(=O)CCC/C=C\C[C@H]1C(=O)C[C@@H](O)[C@@H]1/C=C/[C@H](O)COc1ccccc1 here?
A: -1.9%

Q: With COc1ccc(/C=N/N(C)C2=NS(=O)(=O)c3ccccc32)cc1OC as the compound, how does the “activity change, negative = growth inhibition” value read?
A: -4.78%

Q: Which “activity change, negative = growth inhibition” value does the source give for CC(C)(C)c1ccc(C(=O)NNC(=O)Cc2ccccc2)cc1 here?
A: -23.1%

Q: For Cc1ccc(C)c(Cn2c(CCCNC(=O)C3CCCCC3)nc3ccccc32)c1, which Potency is on record?
A: 16.4 µM (active)

Q: For COc1ccc(CNC(=O)CN(Cc2ccccc2Cl)C(=O)c2csnn2)cc1, which “activity change, negative = growth inhibition” value is on record?
A: -19.7%

Q: With COc1ccc(C(=O)c2c(C)c(CCC#N)n3ccccc23)c(OC)c1 as the compound, how does the Potency read?
A: 20.6 µM (active)

Q: Which “activity change, negative = growth inhibition” value does the source give for COc1ccc(C(=O)Nc2onc3c2CCCC3)cc1 here?
A: -21%

Q: Which “activity change, negative = growth inhibition” value does the source give for O=c1[nH]c2ccc(S(=O)(=O)N3CCCC3)cc2[nH]1 here?
A: -28.6%

Q: For O=C(CCN1C(=O)c2ccccc2C1=O)NCCN1CCOCC1, which “activity change, negative = growth inhibition” value is on record?
A: 9.53%

Q: For O=C(NCCc1ccccn1)c1cc(-c2ccc(Cl)cc2)nc2ccccc12, which Potency is on record?
A: 18.4 µM (active)

Q: For COC(=O)C1(C(=O)OC)C/C=C\CN(S(=O)(=O)c2ccccc2[N+](=O)[O-])CCC1, which Potency is on record?
A: 16.4 µM (active)

Q: For COc1ccccc1C(=O)NNC(=O)CCN1C(=O)/C(=C\c2ccccc2)SC1=S, which “activity change, negative = growth inhibition” value is on record?
A: -25.6%

Q: Which “activity change, negative = growth inhibition” value does the source give for CC(C)n1c(=O)[nH]c2cc(C(=O)Nc3ccccc3)ccc21 here?
A: -17%

Q: With Cc1[nH]c2ccccc2c1C(=O)CN1CCCC(C)C1 (stereo unspecified) as the compound, how does the “activity change, negative = growth inhibition” value read?
A: -28.9%

Q: With CC(=O)c1c(-c2ccccc2)c2ccccc2[nH]c1=O as the compound, how does the “activity change, negative = growth inhibition” value read?
A: -0.0692%

Q: For CC(=O)c1cnc(SCCN2C(=O)c3ccccc3C2=O)nc1C, which “activity change, negative = growth inhibition” value is on record?
A: -15.3%

Q: With C=CCn1c(CCNC(=O)c2ccccc2F)nnc1SCC(=O)Nc1ccc(OC)cc1 as the compound, how does the “activity change, negative = growth inhibition” value read?
A: -22.4%

Q: With N/C(=N\OS(=O)(=O)c1cccc([N+](=O)[O-])c1)c1ccncc1 as the compound, how does the “activity change, negative = growth inhibition” value read?
A: -5.45%

Q: For Nc1ncnc2nnsc12, which “activity change, negative = growth inhibition” value is on record?
A: -6.84%

Q: For O=C(CCN1C(=O)C2CCCCC2C1=O)Nc1ccc(OC(F)F)cc1 (stereo unspecified), which “activity change, negative = growth inhibition” value is on record?
A: -2.98%

Q: Which Potency does the source give for O=c1c2ccccc2nc2n1C1(CCCCC1)Cc1ccccc1-2 here?
A: 16.4 µM (active)

Q: Which “activity change, negative = growth inhibition” value does the source give for COc1ccc(OC(C)C(=O)Nc2cccnc2)cc1 (stereo unspecified) here?
A: 4.05%

Q: With O=c1[nH]c(/C=C\c2cccc(C(F)(F)F)c2)nc(O)c1[N+](=O)[O-] as the compound, how does the “activity change, negative = growth inhibition” value read?
A: -6.9%

Q: Which “activity change, negative = growth inhibition” value does the source give for O=C1C(Cc2ccc(O)cc2)NC(=S)N1Cc1ccccc1 (stereo unspecified) here?
A: 9.72%

Q: Which “activity change, negative = growth inhibition” value does the source give for Cc1cccc(NC(=O)Nc2ccc(OCc3ccccc3)cc2)n1 here?
A: 3.3%

Q: Which “activity change, negative = growth inhibition” value does the source give for O=C(O)c1c(Br)c(Br)c(Br)c(Br)c1C1c2ccc(O)cc2Oc2cc(O)ccc21 here?
A: -2.04%

Q: Which “activity change, negative = growth inhibition” value does the source give for COc1ccc(/C=C2\SC(=S)N(CC(=O)NNC(=O)c3ccncc3)C2=O)cc1 here?
A: -2.19%

Q: For CCCN(CCC)C(=O)C1c2ccccc2Oc2ccccc21, which Potency is on record?
A: 25.9 µM (active)

Q: With CCOC(=O)c1cnc(-n2nc(C)cc2C)nc1-n1nc(C)cc1C as the compound, how does the “activity change, negative = growth inhibition” value read?
A: -15.7%

Q: With CCCCN1C(=O)/C(=C2/C=CC=CN2C)SC1=S as the compound, how does the “activity change, negative = growth inhibition” value read?
A: -20.2%

Q: Which “activity change, negative = growth inhibition” value does the source give for Cc1ccc(N2CC(C(=O)Nc3ccc(N(C)C)cc3)CC2=O)cc1Cl (stereo unspecified) here?
A: -9.28%

Q: With CCN(CC)CCn1cnc2c1c(=O)[nH]c(=O)n2Cc1ccccc1 as the compound, how does the “activity change, negative = growth inhibition” value read?
A: -22.4%

Q: With OC[C@@H]1CN(Cc2ccc(-c3ccccc3)cc2)C[C@H](n2cnc3c(NC4CCCC4)ncnc32)O1 as the compound, how does the Potency read?
A: 1.3 µM (active)

Q: Which Potency does the source give for Cc1ccc(-c2nc(=N)sn2Cc2ccccc2)cc1 here?
A: 4.47 µM (active)

Q: Which “activity change, negative = growth inhibition” value does the source give for CC(NC(=O)CN(C)S(=O)(=O)c1ccc(F)cc1)C1CC2CCC1C2 (stereo unspecified) here?
A: 4.07%

Q: Which “activity change, negative = growth inhibition” value does the source give for COc1ccc(/C=N/NS(=O)(=O)c2ccc(NC(C)=O)cc2)cc1 here?
A: 2.6%
